Measurements reported in PubChem BioAssay (NCI).
Compounds without any hit were thinned out: in the full panel of roughly 83,000, 20% have a hit.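 Assay: single dose, 48 h. Readout: percent growth (0 = no net growth; negative = cell death). Active: <10.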 Active and inactive are the calls of the source.

Tested on: HL-60(TB) leukemia
Experiment: NCI-60 one-dose screen, 48 h (100 = growth as untreated, 0 = no growth, -100 = all killed)
Conditions: 10 µM unless noted

Q: For `COC1/C=C/OC2(C)Oc3c(C)c(O)c4c(O)c(c(/C=N/N(c5ccccc5)c5ccccc5)c(O)c4c3C2=O)NC(=O)C(C)=C/C=C/C(C)C(O)C(C)C(O)C(C)C(OC(C)=O)C1C` (stereo unspecified), which growth is on record?
A: 53.1% (inactive)

Q: `Cc1c(Cl)cccc1NC(=O)c1sc2nc3c(cc2c1N)C(=O)CCC3` was tested. Which growth did it give?
A: -1.76% (active)

Q: How did the growth turn out when `CC(C)N1CC(=O)N2CSCC2C1=O` (stereo unspecified) was run?
A: 102% (inactive)

Q: With `NS(=O)(=O)c1ccc(CCN2C(=O)C3C(C2=O)C2(Cl)C(Cl)=C(Cl)C3(Cl)C2(Cl)Cl)cc1` (stereo unspecified) as the molecule, how does the growth read?
A: 78.4% (inactive)

Q: `COc1ccc(-c2[nH]ncc2-c2cc3c(c(OC)c2)OCC(=O)N3)cc1` was tested. Which growth did it give?
A: 11.3% (inactive)

Q: With `Cc1cc(NC(=O)COC(=O)c2sc3cc(F)ccc3c2Cl)no1` as the molecule, how does the growth read?
A: 107% (inactive)
